Screens from PubChem.
Compounds with a hit are over-represented: about 4% of the library has one in this group of screens.
Gli-Sufu block = Gli-Sufu pathway antagonists, primary screen, luciferase luminescence, Sufu-KO-LIGHT cells, uHTS; Sufu-KO-LIGHT fibroblasts, Gli luciferase reporter luminescence; inhibition, % at 5 µM; 340,000 tested, 0.74% active; AID 588413, 2011;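 active = inhibition above about 55%, limit read from the data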;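 note: 0% = DMSO-treated cells and 100% = wells with medium but no cells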
PAX8 reporter = inhibitors of PAX8-driven TPO luciferase reporter, primary screen, RMG-I cells, single concentration; 360,000 tested, 1.2% active; SteadyGlo, 24 h; AID 652154, 2013; inhibition, % at 12.6 µM;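 active = mean replicate inhibition at least 60% with every replicate also reaching 60%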;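 note: luciferase light reporting Pax8 driven TPO promoter activity; plate controls were median of neutral control wells for no effect and mitoxantrone controls for full effect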
Beta cell apopt = inhibitors of cytokine-induced beta cell apoptosis, primary screen, luminescence; AID 435005, 2010; protection from apoptosis, % (concentration not given with the values); INS-1E cytokine-induced death, ATP luminescence, 48 h; percent of positive-control rescue, neutral wells zero; 300,000 tested, 0.8% active;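 active = Every replicate reaches about 75%, or at least half do and their mean reaches it too, limit read from the data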;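 note: 0% = cytokine-treated negative control wells and 100% = positive control rescue; higher means more ATP so stronger rescue from cytokine killing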
Mdm2-MdmX inh = inhibitors of human Mdm2-MdmX association, primary screen, cell-based, luminescence, split luciferase, SaOS-2, uHTS; Protein Mdm4 (Homo sapiens) + E3 ubiquitin-protein ligase Mdm2 (Homo sapiens), …; SaOS-2 split-luciferase Mdm2/MdmX complementation; inhibition, % at 8 µM; 330,000 tested, 3% active; AID 485346, 2010;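 active = inhibition of at least 50% at 8 µM in the primary screen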
Target sequence (O15151 whole entry, looked up): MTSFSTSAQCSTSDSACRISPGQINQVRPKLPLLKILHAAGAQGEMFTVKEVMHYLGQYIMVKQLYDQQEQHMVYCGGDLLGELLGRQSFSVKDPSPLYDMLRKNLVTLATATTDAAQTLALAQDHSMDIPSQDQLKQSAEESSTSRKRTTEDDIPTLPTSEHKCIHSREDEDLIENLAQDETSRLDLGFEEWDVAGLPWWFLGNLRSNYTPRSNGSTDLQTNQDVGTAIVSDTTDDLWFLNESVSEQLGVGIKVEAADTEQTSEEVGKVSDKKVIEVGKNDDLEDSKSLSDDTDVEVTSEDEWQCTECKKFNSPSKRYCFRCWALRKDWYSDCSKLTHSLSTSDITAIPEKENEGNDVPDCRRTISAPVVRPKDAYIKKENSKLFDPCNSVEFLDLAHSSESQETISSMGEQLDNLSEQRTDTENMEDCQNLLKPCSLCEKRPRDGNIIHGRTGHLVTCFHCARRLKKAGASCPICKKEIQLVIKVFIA
Target sequence (Q00987 whole entry, looked up): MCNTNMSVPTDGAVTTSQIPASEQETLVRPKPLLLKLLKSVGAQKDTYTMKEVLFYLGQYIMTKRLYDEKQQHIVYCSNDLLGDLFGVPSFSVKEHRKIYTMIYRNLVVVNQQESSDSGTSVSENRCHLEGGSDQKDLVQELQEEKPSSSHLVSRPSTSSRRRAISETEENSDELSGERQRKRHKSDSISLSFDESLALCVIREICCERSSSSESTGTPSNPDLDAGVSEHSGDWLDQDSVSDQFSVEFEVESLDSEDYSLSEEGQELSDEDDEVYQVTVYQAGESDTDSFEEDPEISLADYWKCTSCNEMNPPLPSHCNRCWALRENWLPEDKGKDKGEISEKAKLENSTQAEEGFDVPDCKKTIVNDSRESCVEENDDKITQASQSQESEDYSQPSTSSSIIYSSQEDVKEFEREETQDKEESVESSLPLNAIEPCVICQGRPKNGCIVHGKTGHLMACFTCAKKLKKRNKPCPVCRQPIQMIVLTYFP
Shn3 inh set2 = reduction of Shn3 3'UTR firefly luciferase signal, primary screen, Schnurri-3 inhibitor project, cell-based, Clone20 osteoblasts, set 2 | Clone20 osteoblast Shn3 3'UTR firefly luciferase, 24 h | inhibition, % at 12.5 µM | 360,000 tested, 0.52% active | AID 588674, 2011;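 active = mean inhibition of at least 75% with every replicate also reaching 75%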;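 note: 0% = median of neutral control wells and 100% = pilot-screen positive control compound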
CSC inhib = cancer stem cell viability inhibitors, primary screen, luminescence | 300,000 tested, 1.1% active | inhibition, % at 7.5 µM | cancer stem cell-like cells viability; in the data active = inhibition above about 75%; tested in HMLE shEcad cells
The depositor's hits bear a star; / = not tested or not shown.

SMILES	Gli-Sufu block	PAX8 reporter	Beta cell apopt	Mdm2-MdmX inh	Shn3 inh set2	CSC inhib
CCCCN=C(NNc1ccc(Br)cc1)C(=O)OCC	0	-2	-7	0	-2	136*
COc1cc(/C=N/NC(=O)c2nc(-c3ccccc3)n(-c3ccccc3)n2)ccc1O	11	7	-2	-3	1	-9
COc1cccc(/C=C/C(=C2/C(=O)N(c3ccccc3)N=C2C)c2ccccc2)c1OC	17	-6	9	13	-47	50
O=C(C[C@H]1CC[C@@H]2[C@H](COC[C@H](O)CN2C(=O)Nc2ccc(F)cc2)O1)NCCCN1CCOCC1	/	-8	/	/	/	/
COCCCn1c(-c2ccc(S(=O)(=O)N3CCOCC3)cc2)csc1=Nc1ccccc1	30	-2	38	20	91*	-5
O=c1c2cc(N3CCOCC3)ccc2[nH]c(=S)n1CCCN1CCCCCC1	12	/	5	-33	4	1
CC(C)N=c1scc(-c2ccco2)n1/N=C/c1ccc(O)c(O)c1	54	/	11	6	94*	99*
COc1ccc(NC(=O)N[C@H]2CC[C@H](CCNC(=O)CN3CCOCC3)O[C@H]2CO)cc1	/	-7	/	/	/	/
CN(C)C(=O)c1ccc(NC(=O)c2cccnc2)cc1	4	-2	96*	4	-7	-3
CCC(C)Nc1nc(N)c([N+](=O)[O-])c(N2CCCCCC2)n1 (stereo not given)	5	77*	-2	16	9	0
O=C(NCCNc1ccc(Cl)cc1[N+](=O)[O-])c1ccccc1F	-16	-14	/	-2	-12	-4
O=C(NCC[C@@H]1CC[C@@H](NS(=O)(=O)Cc2ccccc2)[C@H](CO)O1)C1CCOCC1	/	-11	/	/	/	/
COc1cccc(S(=O)(=O)N2CC[C@H]3[C@@H](CO)N(C)c4ccc(C#Cc5ccc(F)cc5)cc4[C@H]32)c1	/	85*	/	/	/	/
CCCC(=O)Nc1ccc2c(c1)C(=O)N(C)C[C@@H](OC)[C@H](C)CN(C(=O)Cc1ccccn1)[C@H](C)CO2	/	23	/	/	/	/
C[C@H]1CCCCO[C@@H](CN(C)Cc2ccc(C(=O)O)cc2)[C@@H](C)CN([C@@H](C)CO)C(=O)c2cc(NC(=O)Nc3ccccc3)ccc2O1	/	-13	/	/	/	/
c1ccc(N2CCN(c3nc(NCc4ccco4)c4ccccc4n3)CC2)cc1	-4	/	-2	27	82	46
CC(C)(C)OC(=O)NCCCC[C@H](NC(=O)c1nc[nH]c1C(=O)NC(c1ccccc1)c1ccccc1)C(=O)OC(C)(C)C	25	80*	24	38	-2	35
N/C(=N\OC(=O)c1ccc([N+](=O)[O-])cc1)c1ccc(Br)cc1	-67	-22	0	-24	-59	-5
COc1cccc(-c2ccc([C@@H]3[C@@H](CO)N4CCCCN(C(=O)NC(C)C)C[C@@H]34)cc2)c1	/	-1	/	/	/	/
Cc1cc(/C=N/NC(=O)c2c(Br)cnn2C)c(C)n1-c1cccc(Br)c1	3	77*	1	24	4	-4
CCCC(=O)NC1=C(Cl)C(=O)c2ccccc2C1=O	1	103*	/	/	90*	/
S=C(Nc1ccc(Cl)cc1)Nc1cccc2cnccc12	8	-25	91*	11	17	52
CC(C)NC(=O)Nc1ccc2c(c1)C(=O)N([C@H](C)CO)C[C@H](C)[C@@H](CN(C)S(=O)(=O)c1cccs1)OCCCC[C@@H](C)O2	/	-28	/	/	/	/
CC(=O)Nc1ccc(Nc2cc(C)nc3c(-c4ccccc4)c(C)nn23)cc1	-11	-4	3	40	-13	-7
COc1ccc(CN(C)C[C@H]2Oc3ccc(NC(=O)NC(C)C)cc3C(=O)N([C@@H](C)CO)C[C@H]2C)cc1	/	-1	/	/	/	/
SMILES	Gli-Sufu block	PAX8 reporter	Beta cell apopt	Mdm2-MdmX inh	Shn3 inh set2	CSC inhib
CN1CCN(C(=O)C[C@@H]2CC[C@H]3[C@@H](COc4ccc(NC(=O)c5cccs5)cc4C(=O)N3C)O2)CC1	/	-5	/	/	/	/
O=C(Nc1nc(-c2cc(F)ccc2F)cs1)c1ccccn1	-11	-29	11	42	-37	43
CCCCCCCCCCCCCCCCn1cc[n+](CC(C)=O)c1	73*	/	/	/	84	/
CCN(CC)CCCNC(=O)Cn1ncc2c(=O)oc3ccc(C)cc3c21	2	-6	-3	-7	-3	-7
CC(=O)N1[C@@H]2Cn3c(ccc(-c4cccnc4)c3=O)[C@H]1[C@@H](C(=O)N1CCc3ccccc3C1)[C@@H]2CO	/	6	/	/	/	/
CCCCNC(=S)N=Nc1c(O)n(Cc2ccccc2)c2ccccc12	10	-5	8	38	15	80*
O=C(NNc1ccc(Cl)cc1)c1cccs1	1	-13	-8	20	/	96*
Cn1nc(C(F)(F)F)c(/C=N/OC(=O)c2ccccc2)c1SCc1ccc(Cl)cc1	16	3	-6	33	29	-14
O=C(Cc1ccncc1)Nc1ccc2c(c1)[C@H]1C[C@@H](CC(=O)N3CCc4ccccc4C3)O[C@H](CO)[C@H]1O2	/	-18	/	/	/	/
Fc1cccc2sc(Nc3nnc(-c4ccccc4)o3)nc12	-30	/	26	-1	-18	63
CC(C)CC#Cc1ccc2c(c1)O[C@H](CN(C)Cc1ccc(F)cc1)[C@H](C)CN([C@H](C)CO)S2(=O)=O	/	76*	/	/	/	/
CC(C)(O)c1ccccc1CC[C@@H](SCC1(CC(=O)O)CC1)c1cccc(/C=C/c2ccc3ccc(Cl)cc3n2)c1	-20	/	-3	19	-33	97*
c1ccc2nc(-c3nc4ccccc4[nH]3)ccc2c1	7	/	43	-123	9	76*
O=C(NC[C@@H]1[C@H](c2ccccc2)[C@@H](CO)N1C(=O)Cc1cccnc1)C1CC1	/	-14	/	/	/	/
O=C(Nc1cccc(F)c1)c1ccccc1	-17	-129	-2	-27	7	-12
Cc1cc(C)nc(Nc2nc(C(N)Cc3ccc(F)cc3)cs2)n1 (stereo not given)	/	84*	/	/	29	/
Cc1cccc(-c2nc3c(c(SCC(=O)N4CCOCC4)n2)Cc2c(CO)cnc(C)c2O3)c1	13	/	7	28	13	10
COc1ccc(NC(=O)c2nc[nH]c2C(=O)N[C@@H](CC(C)C)C(=O)OC(C)(C)C)cc1	-12	10	69	16	-3	133*
COc1ccc(NC(=O)CC2C(=O)N(c3ccccc3)C(=O)N2CCc2cccs2)cc1 (stereo not given)	33	68*	8	-1	-13	-2
